A selection: hits, their analogues and other compounds. The true share with any hit is near 4%.
697 NFkB inh: lowers PMA/ionomycin-induced NF-kB signal in 697 B cells | 697 B-cell NF-kB luciferase reporter, 16 h | inhibition, % at 4 µM | actives 0.33% (n = 330,000); in the data active = inhibition above about 35%
Beta apoptosis: blocks beta cell apoptosis. protection from apoptosis, % (concentration not given with the values). AID 435005. actives 0.8% (n = 300,000). INS-1E cytokine-induced death, ATP luminescence, 48 h; percent of positive-control rescue, neutral wells zero;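 active = Every replicate reaches about 75%, or at least half do and their mean reaches it too, limit read from the data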;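 also: higher means more ATP so stronger rescue from cytokine killing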
Gli-Sufu antag: blocks Gli-Sufu signaling in a luciferase reporter. Sufu-KO-LIGHT fibroblasts, Gli luciferase reporter luminescence. inhibition, % at 5 µM. actives 0.74% (n = 340,000);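 active = inhibition above about 55%, limit read from the data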
Mdm2-MdmX inh: inhibitors of human Mdm2/MdmX interaction | O15151+Q00987 | AID 485346 | actives 3% (n = 330,000) | SaOS-2 split-luciferase Mdm2/MdmX complementation, luminescence | inhibition, % at 8 µM;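 active = inhibition of at least 50% at 8 µM in the primary screen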
Target sequence (O15151 whole entry, looked up): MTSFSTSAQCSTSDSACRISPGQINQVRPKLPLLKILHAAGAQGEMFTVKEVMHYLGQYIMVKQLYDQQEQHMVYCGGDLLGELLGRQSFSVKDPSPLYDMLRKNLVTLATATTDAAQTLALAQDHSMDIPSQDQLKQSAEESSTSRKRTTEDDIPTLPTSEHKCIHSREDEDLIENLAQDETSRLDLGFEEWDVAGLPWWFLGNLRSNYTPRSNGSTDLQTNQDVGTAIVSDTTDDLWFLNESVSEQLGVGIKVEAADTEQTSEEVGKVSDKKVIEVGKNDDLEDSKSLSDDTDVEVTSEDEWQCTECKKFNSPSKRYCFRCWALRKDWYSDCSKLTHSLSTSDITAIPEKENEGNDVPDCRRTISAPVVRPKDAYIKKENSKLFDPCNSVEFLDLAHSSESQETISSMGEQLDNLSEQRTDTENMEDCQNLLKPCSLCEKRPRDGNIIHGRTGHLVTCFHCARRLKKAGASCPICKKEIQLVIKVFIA
Target sequence (Q00987 whole entry, looked up): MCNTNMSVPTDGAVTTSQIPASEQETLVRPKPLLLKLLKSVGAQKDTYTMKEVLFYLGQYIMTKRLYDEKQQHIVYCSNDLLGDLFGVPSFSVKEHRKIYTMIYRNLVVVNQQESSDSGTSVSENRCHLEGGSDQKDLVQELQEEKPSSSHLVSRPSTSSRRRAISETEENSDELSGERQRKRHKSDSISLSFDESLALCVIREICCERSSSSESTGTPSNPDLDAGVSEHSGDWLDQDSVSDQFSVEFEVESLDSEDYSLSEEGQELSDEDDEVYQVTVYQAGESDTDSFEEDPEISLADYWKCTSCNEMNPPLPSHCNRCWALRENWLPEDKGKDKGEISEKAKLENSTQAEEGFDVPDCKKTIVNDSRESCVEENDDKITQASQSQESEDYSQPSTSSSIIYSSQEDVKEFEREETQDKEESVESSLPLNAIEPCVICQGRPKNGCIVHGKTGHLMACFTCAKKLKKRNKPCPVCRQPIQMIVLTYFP
Jurkat NFkB inh: lowers PMA/ionomycin-induced NF-kB signal in Jurkat cells; PMA/ionomycin-induced NF-kB luciferase reporter, luminescence; inhibition, % at 4 µM; actives 0.53% (n = 330,000); AID 435003; in the data active = inhibition above about 50%
Mdm2-MdmX conf: confirmation of human Mdm2/MdmX interaction inhibitors. shares compounds with Mdm2-MdmX inh. Mdm2-MdmX binding, luminescent assay. inhibition, % at 8 µM. actives 55% (n = 10,000); in the data active = inhibition above about 40%
FLuc counter: inhibits full-length luciferase, flagging false Mdm2/MdmX hits; actives 77% (n = 6,200); inhibition, % at 8 µM; shares compounds with Mdm2-MdmX inh; SaOS-2 full-length luciferase counterscreen, luminescence;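 active = mean inhibition at 8 µM reaching about 37%, which flags the compound as non-specific, limit read from the data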;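 also: p53-null SaOS-2 cells with luciferase driven by a doxycycline-inducible promoter; compound on cells about two nights before reading with doxycycline added after day one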
Hits are given with their value.

Results for CC(CCc1ccccc1)NC(=O)COC(=O)c1ccc(S(C)(=O)=O)c([N+](=O)[O-])c1 (centres undefined) ?
697 NFkB inh: inactive; Beta apoptosis: inactive; Gli-Sufu antag: inactive; Mdm2-MdmX inh: 81; Jurkat NFkB inh: inactive; Mdm2-MdmX conf: 83; FLuc counter: 55

What do the screens show for `CCOC(=O)C1=C(C)N=c2s/c(=C3/C(=O)Nc4ccccc43)c(=O)n2C1c1ccc(C)cc1` (centres undefined)?
697 NFkB inh: inactive; Beta apoptosis: inactive; Gli-Sufu antag: inactive; Mdm2-MdmX inh: 70; Jurkat NFkB inh: inactive; Mdm2-MdmX conf: inactive

Results for COc1ccc(/C=C/C(=O)NC(=S)NNC(=O)c2cnccn2)cc1 ?
697 NFkB inh: inactive; Beta apoptosis: 76.2; Gli-Sufu antag: inactive; Mdm2-MdmX inh: 74.1; Jurkat NFkB inh: inactive; Mdm2-MdmX conf: 52.5; FLuc counter: 53.4

Results for COC(=O)c1cc(-c2ccc(Br)cc2)c2c(=O)[nH]c(=O)n(C)c2n1 ?
697 NFkB inh: inactive; Beta apoptosis: inactive; Gli-Sufu antag: inactive; Mdm2-MdmX inh: inactive; Jurkat NFkB inh: inactive

What do the screens show for `COc1ccc2sc(-c3ccc(N(C)C)cc3)c(C#Cc3cncn3C)c2c1`?
697 NFkB inh: inactive; Beta apoptosis: inactive; Gli-Sufu antag: inactive; Mdm2-MdmX inh: 74.1; Jurkat NFkB inh: inactive; Mdm2-MdmX conf: inactive

How did O=C(CCl)NCCCCCCCCCNC(=O)CCl do in these assays?
697 NFkB inh: inactive; Beta apoptosis: inactive; Gli-Sufu antag: inactive; Mdm2-MdmX inh: 64; Jurkat NFkB inh: inactive; Mdm2-MdmX conf: 42; FLuc counter: 40

Results for Cc1nc(C(=O)O)cc2c1[nH]c1ccccc12 ?
697 NFkB inh: inactive; Beta apoptosis: inactive; Gli-Sufu antag: inactive; Mdm2-MdmX inh: inactive; Jurkat NFkB inh: inactive

Results for O=C(Nc1cc(=O)[nH]c(=O)[nH]1)c1cc(Cl)ccc1Cl ?
697 NFkB inh: inactive; Beta apoptosis: inactive; Gli-Sufu antag: inactive; Mdm2-MdmX inh: 64; Jurkat NFkB inh: inactive; Mdm2-MdmX conf: 56; FLuc counter: 58

Results for COc1ccccc1N1CCN(C(=O)c2ccc3c(Cl)c4c(nc3c2)CCCC4)CC1 ?
697 NFkB inh: inactive; Beta apoptosis: inactive; Gli-Sufu antag: inactive; Mdm2-MdmX inh: 64; Jurkat NFkB inh: inactive; Mdm2-MdmX conf: inactive

What do the screens show for `CCCCn1c(=N)n(CCOc2ccc(C)cc2)c2ccccc21`?
697 NFkB inh: inactive; Beta apoptosis: inactive; Gli-Sufu antag: inactive; Mdm2-MdmX inh: 63.4; Jurkat NFkB inh: inactive; Mdm2-MdmX conf: inactive; FLuc counter: 62.6

What do the screens show for `CC1CN(CC(=O)NCc2ccccc2)CC(C)O1` (centres undefined)?
697 NFkB inh: inactive; Beta apoptosis: inactive; Gli-Sufu antag: inactive; Mdm2-MdmX inh: inactive; Jurkat NFkB inh: inactive

How did Cn1c(=O)c(C(=O)NNC(=O)c2ccc(Br)cc2)c(O)c2ccccc21 do in these assays?
697 NFkB inh: inactive; Beta apoptosis: inactive; Gli-Sufu antag: inactive; Mdm2-MdmX inh: 54; Jurkat NFkB inh: inactive; Mdm2-MdmX conf: inactive

Results for Cc1cc(C)c2c(N)c(C(=O)Nc3ccccc3F)sc2n1 ?
697 NFkB inh: inactive; Beta apoptosis: inactive; Gli-Sufu antag: inactive; Mdm2-MdmX inh: inactive; Jurkat NFkB inh: inactive

How did CC(=O)NS(=O)(=O)c1ccc(NC(=O)c2ccccn2)cc1 do in these assays?
697 NFkB inh: inactive; Beta apoptosis: inactive; Gli-Sufu antag: inactive; Mdm2-MdmX inh: inactive; Jurkat NFkB inh: inactive

How did COc1ccc2c(c1)CC/C2=N\OC(=O)c1ccccc1C do in these assays?
697 NFkB inh: inactive; Gli-Sufu antag: inactive; Mdm2-MdmX inh: 100; Jurkat NFkB inh: inactive; Mdm2-MdmX conf: inactive; FLuc counter: inactive

How did CC(C)C(NC(=O)c1ccc(C(C)(C)C)cc1)C(=O)NCc1ccccn1 (centres undefined) do in these assays?
697 NFkB inh: inactive; Beta apoptosis: inactive; Gli-Sufu antag: inactive; Mdm2-MdmX inh: inactive; Jurkat NFkB inh: inactive

How did CC(C)(C)n1nnnc1C(c1cccs1)N1CCN(c2ccccc2)CC1 (centres undefined) do in these assays?
697 NFkB inh: inactive; Gli-Sufu antag: inactive; Mdm2-MdmX inh: inactive; Jurkat NFkB inh: inactive

Results for O=C(Nc1nc(-c2ccccc2)c(-c2ccccc2)s1)c1ccc(S(=O)(=O)N2CCCC2)cc1 ?
697 NFkB inh: inactive; Beta apoptosis: inactive; Gli-Sufu antag: inactive; Mdm2-MdmX inh: 59; Jurkat NFkB inh: inactive; Mdm2-MdmX conf: inactive

What do the screens show for `COc1ccccc1C(=O)NC(=O)COC(=O)CCNS(=O)(=O)c1ccccc1`?
697 NFkB inh: inactive; Beta apoptosis: inactive; Gli-Sufu antag: inactive; Mdm2-MdmX inh: inactive; Jurkat NFkB inh: inactive

How did NS(=O)(=O)c1ccc(N/N=C/c2cn(-c3ccccc3)nc2-c2ccccc2)c([N+](=O)[O-])c1 do in these assays?
697 NFkB inh: inactive; Beta apoptosis: 91.1; Gli-Sufu antag: inactive; Mdm2-MdmX inh: 84.0; Jurkat NFkB inh: inactive; Mdm2-MdmX conf: inactive

What do the screens show for `O=C(N/N=C/c1cc(Br)cc(Cl)c1O)c1ccc2c(c1)OCO2`?
697 NFkB inh: inactive; Beta apoptosis: 94.1; Gli-Sufu antag: inactive; Mdm2-MdmX inh: 50.3; Jurkat NFkB inh: inactive; Mdm2-MdmX conf: 59.3; FLuc counter: 53.4

Results for Cc1nn(Cc2c(Cl)cccc2Cl)c(C)c1NC(=O)Cn1nc([N+](=O)[O-])c(Cl)c1C ?
697 NFkB inh: inactive; Beta apoptosis: inactive; Gli-Sufu antag: inactive; Mdm2-MdmX inh: 70; Jurkat NFkB inh: inactive; Mdm2-MdmX conf: inactive

How did COc1ccc(NC(=O)CN2C(=O)NC(C)(c3ccc(C)cc3)C2=O)cn1 (centres undefined) do in these assays?
697 NFkB inh: inactive; Beta apoptosis: inactive; Gli-Sufu antag: inactive; Mdm2-MdmX inh: inactive; Jurkat NFkB inh: inactive

Results for O=C(NNC(=O)c1ccc2ccccc2n1)c1ccc(O)cc1 ?
697 NFkB inh: inactive; Gli-Sufu antag: inactive; Mdm2-MdmX inh: inactive; Jurkat NFkB inh: inactive

How did Cn1c(=O)c2c(ncn2CC(=O)OCC(=O)c2ccc(F)c(F)c2)n(C)c1=O do in these assays?
697 NFkB inh: inactive; Beta apoptosis: inactive; Gli-Sufu antag: inactive; Mdm2-MdmX inh: inactive; Jurkat NFkB inh: inactive

How did Cc1cccc2cc(CN(C(=O)c3cnccn3)C3CCCCC3)c(Cl)nc12 do in these assays?
697 NFkB inh: inactive; Beta apoptosis: inactive; Gli-Sufu antag: inactive; Mdm2-MdmX inh: 84; Jurkat NFkB inh: inactive; Mdm2-MdmX conf: 83; FLuc counter: 36

What do the screens show for `O=C(NNc1nc(-c2ccccc2)cs1)c1ccc(F)cc1`?
697 NFkB inh: inactive; Beta apoptosis: inactive; Gli-Sufu antag: inactive; Mdm2-MdmX inh: 53.8; Jurkat NFkB inh: inactive; Mdm2-MdmX conf: inactive

How did CCOc1ccc(OCC(=O)Nc2ccccc2N2CCCC2)cc1 do in these assays?
697 NFkB inh: inactive; Beta apoptosis: inactive; Gli-Sufu antag: inactive; Mdm2-MdmX inh: 51; Jurkat NFkB inh: inactive; Mdm2-MdmX conf: 72; FLuc counter: 60

How did O=C(COC(=O)CNC(=O)C1CCCCC1)Nc1ccccc1Cl do in these assays?
697 NFkB inh: inactive; Beta apoptosis: inactive; Gli-Sufu antag: inactive; Mdm2-MdmX inh: inactive; Jurkat NFkB inh: inactive

From PubChem BioAssay
